The whole screen tested about 3,400 compounds, of which about 840 (25%) were called active. Not shown: some 11% with an inconclusive outcome. The list is a sample of the results. Potency and affinity values are given separately. Unmarked numbers belong to inactive results.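 Rule for the calls: active = fitted half-maximal concentration of signal decrease at or below twice the sample's top tested concentration; inconclusive = flat curve between -70 and -30 percent, or poor fit; inactive = flat within 30 percent, signal rise, or potency above limit.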
Assay: inhibitors of Toxoplasma growth in IFN-γ-primed HeLa – cell-based, ME49Luc, luciferase, 72 h, dose response (AID 1259418)
Details: T. gondii ME49Luc in IFN-y HeLa, hits give low values, -100% = high-dose IFN-γ control wells; at 19.5 µM unless noted

Structure (SMILES)	max activity
CN1C(=O)CCc2cc(NC(=O)C3CCC3)ccc21	8.04%
CN1C(=O)CCc2cc(NC(=O)C3CCCCC3)ccc21	40.8%
COc1ccc(-c2nc(Nc3cc(OC)c(OC)c(OC)c3)c3ccccc3n2)cc1	-9.87% [at 0.16 µM]
O=C(CCC1N=C2c3ccccc3N=C(SCc3cc(=O)n4cc(Cl)ccc4n3)N2C1=O)NCc1ccc2c(c1)OCO2 (stereo not drawn)	-18.4% [at 10 µM]
CCCCN(C)C(=O)Cn1c(=O)c(S(=O)(=O)c2ccccc2)cc2cc(C)ccc21	-7.02% [at 0.35 µM]
COc1ccc(C(=O)N2CCC3(CC2)Nc2ccc(C)c(C)c2-n2cccc23)cc1	7.01% [at 0.68 µM]
CCS(=O)(=O)N1CCC(C(=O)NCCc2csc(-c3ccccc3)n2)CC1	-17%
O=C(NCCc1csc(-c2ccccc2)n1)C1CCN(S(=O)(=O)c2ccccc2F)CC1	8.96% [at 0.16 µM]
Cc1ccc(S(=O)(=O)N2CCC(C(=O)NCCc3csc(-c4ccccc4)n3)CC2)cc1C	12.1% [at 1.35 µM]
Cc1ccc(S(=O)(=O)N2CCC(C(=O)NCCc3csc(-c4ccccc4)n3)CC2)c(C)c1	19.2% [at 0.35 µM]
COc1ccc(-c2nc3c(s2)CN(C(=O)Nc2ccccc2C(F)(F)F)CC3)cc1	102%
Cc1nc(Nc2ccc(F)cn2)sc1C(=O)N1CCC(C(N)=O)(N2CCCCC2)CC1	6.22%
COc1ccccc1NC(=O)Nc1ccc(-c2nc(-c3cccc(Br)c3)co2)cc1	8.23%
Cc1ccc2c(c1)cc(S(=O)(=O)c1ccccc1)c(=O)n2CC(=O)NCCC(C)C	-4.39% [at 5 µM]
COc1ccc(-c2nc(N3CCN(c4cccc(Cl)c4)CC3)c3ccccc3n2)cc1	-7.34% [at 10 µM]
COC(=O)c1ccccc1NC(=O)N1CCN(Cc2nc(-c3cccc(Cl)c3)oc2C)CC1	3.54% [at 2.6 µM]
COc1ccccc1NC(=O)CN1CCC2(CC1)N=C(c1ccc(Cl)cc1)C(=O)N2	-13.9% [at 1.35 µM]
Cc1ccc(C)c(-c2coc(-c3ccc(NC(=O)CC(C)C)cc3)n2)c1	-23% [at 10 µM]
COc1ccc(-c2nc(CSc3nc4c(c(=O)[nH]3)CN(Cc3ccccc3)CC4)c(C)o2)cc1	9.43% [at 1.35 µM]
Cn1cnc2c1C(C(=O)O)CN(C(=O)c1ccsc1)C2 (stereo not drawn)	44.9%
C=CCN1CCC2(CC1)CC(NCc1ccc(C)s1)c1ccccc1O2 (stereo not drawn)	-7.33% [at 1.2 µM]
CCCCNC(=O)CC1Nc2c3ccccc3nc(=S)n2C1=O (stereo not drawn)	-20.7% [at 10 µM]
COc1ccccc1CNC(=O)CC1Nc2c3ccccc3nc(=S)n2C1=O (stereo not drawn)	46.9% [at 0.16 µM]
O=C(CC1Nc2c3ccccc3nc(=S)n2C1=O)NCc1ccc(F)cc1 (stereo not drawn)	15.6% [at 0.16 µM]

Structure (SMILES)	max activity
O=C(CC1Nc2c3ccccc3nc(=S)n2C1=O)NCc1ccccc1 (stereo not drawn)	26.5% [at 2.6 µM]
O=C(CC1Nc2c3ccccc3nc(=S)n2C1=O)NCc1ccc(Cl)cc1 (stereo not drawn)	15.8%
O=C(CCC1Nc2c3ccccc3nc(=S)n2C1=O)NCCN1CCN(c2ccccc2)CC1 (stereo not drawn)	19.8% [at 0.16 µM]
O=C(CCC1Nc2c3ccccc3nc(=S)n2C1=O)NCCN1CCN(c2cccc(Cl)c2)CC1 (stereo not drawn)	7.2% [at 5 µM]
CCCCCNC(=O)CC1Nc2c3ccccc3nc(=S)n2C1=O (stereo not drawn)	-10.3% [at 10 µM]
CCc1nc(OCC(=O)Nc2ccc(Br)cc2)c2ccccc2n1	33.9% [at 0.68 µM]
CCc1onc(C)c1C1CCCN1C(=O)Cn1nc(C(F)(F)F)c2c1CCCC2 (stereo not drawn)	9.22% [at 2.6 µM]
CN(C)S(=O)(=O)N1C[C@@H]2CN(Cc3ccoc3)CCO[C@H]2C1	25.4%
Cc1cnc(N2Cc3nccn3CC(CN3CCCC3)C2)nc1 (stereo not drawn)	46.2%
COc1ccc(-c2nc3c(s2)CN(C(=O)Nc2cc(C)ccc2C)CC3)cc1	75%
CCOc1ccccc1N(Cc1nc(-c2cccc(C)c2)oc1C)S(=O)(=O)c1ccccc1	3.42% [at 0.68 µM]
COc1ccc(-c2nc(CN(c3ccccc3OC)S(=O)(=O)c3ccccc3)c(C)o2)cc1	24.5% [at 10 µM]
CCOc1ccc(-c2nc(CN(c3ccccc3OC)S(=O)(=O)c3ccc(C)cc3)c(C)o2)cc1	17.2% [at 0.68 µM]
COc1ccccc1N(Cc1nc(-c2ccc(OC(C)C)cc2)oc1C)S(=O)(=O)c1ccccc1	-5.99% [at 1.35 µM]
CCOc1ccccc1CNc1nc(-c2ccc(OC)cc2)nc2ccccc12	-11.7% [at 0.35 µM]
NC(=O)C1(N2CCCCC2)CCN(c2ncc(NC(=O)c3ccccc3)cc2C(=O)O)CC1	14.4% [at 0.16 µM]
Cc1cccc(N2CCN(c3nc(-c4ccc(Cl)cc4)nc4ccccc34)CC2C)c1 (stereo not drawn)	-29% [at 0.35 µM]
Cc1ccc2c(c1C)-n1cccc1C1(CCN(C(=O)c3cccc(Br)c3)CC1)N2	-13.6% [at 1.35 µM]
Cc1nc(OCC(=O)Nc2ccc(Cl)cc2Cl)c2ccccc2n1	23% [at 5 µM]
Cc1ccc(-c2coc(-c3ccc(NC(=O)C(C)C)cc3)n2)c(C)c1	-33.6% [at 5 µM]
Cc1ccc(-c2coc(-c3ccc(NC(=O)Nc4ccccc4F)cc3)n2)cc1	86.4% [at 10 µM]
Cc1oc(-c2ccccc2)nc1Cn1nnc(-c2nc(-c3ccc(C(F)(F)F)cc3)no2)c1C	47.1%
CN(C)C(=O)COCC1CN(S(C)(=O)=O)Cc2nnn(C)c21 (stereo not drawn)	28%
Cc1csc(-c2cc(S(=O)(=O)N3CCC(Cc4ccccc4)CC3)c(C)s2)n1	-11.8% [at 0.16 µM]

Reference: PubChem BioAssay AID1259418 (Broad Institute, 2018)
